Activity calls are given as the source filed them.
Key:
[1] = test system: Plasmodium falciparum Sir2 (PF13_0152, Sir2A); assay: Plasmodium falciparum Sir2A binding compounds – biochemical, small-molecule microarray, 635 nm fluorescence, primary screen (AID 1098); settings: fluorescence 635 nm, higher = more signal;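 further: score merges spot fluorescence intensity with its signal-to-noise ratio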
[2] = probe aDKK1 binding to arrayed compounds – biochemical, biotinylated probe, 635/667 nm fluorescence, primary screen (AID 1099); settings: small-molecule microarray, higher = more signal;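 further: score merges 667nm spot fluorescence with signal to noise across triplicate slides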
[3] = probe aCHRDL2 binding to arrayed compounds – biochemical, biotinylated probe, 635/667 nm fluorescence, primary screen (AID 1100); settings: small-molecule microarray, higher = more signal
[4] = change in splice reporter luminescence, either direction, cell-based, HEK293, spliceosome inhibition project, primary screen (AID 1101); settings: HEK293 splicing luciferase reporter, 24 h, higher = more signal, called active from +8 up or from −8 down;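 further: HEK293 cells carrying a splicing-competent luciferase reporter gene; test concentration not given here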
[5] = molecular target: Fibroblast growth factor 10 (Homo sapiens) (UniProt O15520); assay: compounds binding fibroblast growth factor 10 – biochemical, small-molecule microarray, 635 nm fluorescence, primary screen (AID 1102); settings: FGF10 binding, fluorescence 635 nm, higher = more signal
Fibroblast growth factor 10 (Homo sapiens), sequence (O15520 whole entry, looked up): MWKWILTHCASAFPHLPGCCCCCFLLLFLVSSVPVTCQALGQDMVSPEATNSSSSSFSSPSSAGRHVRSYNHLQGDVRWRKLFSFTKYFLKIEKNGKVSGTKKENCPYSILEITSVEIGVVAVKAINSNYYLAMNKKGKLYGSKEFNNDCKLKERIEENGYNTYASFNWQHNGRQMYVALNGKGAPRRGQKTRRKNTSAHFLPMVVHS

[6] = test system: glycogen synthase kinase-3 (GSK3A per assay name; protocol says GSK3B); assay: compounds binding glycogen synthase kinase-3 – biochemical, small-molecule microarray, 635 nm fluorescence, GSK3A, primary screen (AID 1103); settings: fluorescence 635 nm, higher = more signal; further: the record names both GSK3A and GSK3B
[7] = molecular target: Epidermal growth factor receptor (Homo sapiens) (UniProt P00533); assay: compounds binding epidermal growth factor receptor – biochemical, small-molecule microarray, 635 nm fluorescence, primary screen (AID 1104); settings: EGFR binding, higher = more signal;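 further: score merges 667 nm emission intensity with spot signal to noise over triplicate slides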
Epidermal growth factor receptor (Homo sapiens), sequence (P00533 whole entry, looked up): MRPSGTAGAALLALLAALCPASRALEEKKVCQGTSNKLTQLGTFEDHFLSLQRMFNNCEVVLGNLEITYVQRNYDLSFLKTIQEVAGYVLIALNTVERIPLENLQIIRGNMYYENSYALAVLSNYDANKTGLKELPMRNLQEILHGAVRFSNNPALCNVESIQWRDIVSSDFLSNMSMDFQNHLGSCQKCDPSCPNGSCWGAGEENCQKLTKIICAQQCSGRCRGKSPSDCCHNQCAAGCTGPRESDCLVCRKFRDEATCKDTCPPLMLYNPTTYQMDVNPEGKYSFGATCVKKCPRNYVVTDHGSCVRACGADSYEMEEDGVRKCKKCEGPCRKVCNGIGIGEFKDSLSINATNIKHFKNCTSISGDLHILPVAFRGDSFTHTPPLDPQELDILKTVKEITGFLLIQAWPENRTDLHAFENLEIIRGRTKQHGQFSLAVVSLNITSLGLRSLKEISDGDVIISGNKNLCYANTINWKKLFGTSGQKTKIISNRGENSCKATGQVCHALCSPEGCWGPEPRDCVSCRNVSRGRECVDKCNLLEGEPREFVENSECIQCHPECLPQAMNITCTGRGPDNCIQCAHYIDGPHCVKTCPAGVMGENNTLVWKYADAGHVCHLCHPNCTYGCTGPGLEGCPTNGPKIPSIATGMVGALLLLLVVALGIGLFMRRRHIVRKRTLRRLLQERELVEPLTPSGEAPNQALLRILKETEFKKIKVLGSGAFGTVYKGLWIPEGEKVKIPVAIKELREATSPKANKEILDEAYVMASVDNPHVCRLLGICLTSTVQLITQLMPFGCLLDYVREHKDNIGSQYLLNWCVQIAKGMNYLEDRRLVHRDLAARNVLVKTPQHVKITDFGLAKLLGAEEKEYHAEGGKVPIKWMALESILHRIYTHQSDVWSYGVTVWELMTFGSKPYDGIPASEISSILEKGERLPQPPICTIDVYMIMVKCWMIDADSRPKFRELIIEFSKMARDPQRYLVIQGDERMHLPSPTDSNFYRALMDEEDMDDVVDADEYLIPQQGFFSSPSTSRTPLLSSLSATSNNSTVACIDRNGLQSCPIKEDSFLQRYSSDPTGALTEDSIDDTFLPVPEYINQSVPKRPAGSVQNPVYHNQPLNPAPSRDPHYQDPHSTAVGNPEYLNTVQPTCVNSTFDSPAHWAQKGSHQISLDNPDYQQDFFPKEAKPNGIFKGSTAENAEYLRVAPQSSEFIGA

[8] = molecular target: Follistatin-related protein 3 (Homo sapiens) (UniProt O95633); assay: compounds binding follistatin-related protein 3 – biochemical, small-molecule microarray, 635 nm fluorescence, primary screen (AID 1105); settings: FSTL3 binding, higher = more signal;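 further: score merges emission near 667 nm and signal to noise per printed spot across three slides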
Follistatin-related protein 3 (Homo sapiens), sequence (O95633 whole entry, looked up): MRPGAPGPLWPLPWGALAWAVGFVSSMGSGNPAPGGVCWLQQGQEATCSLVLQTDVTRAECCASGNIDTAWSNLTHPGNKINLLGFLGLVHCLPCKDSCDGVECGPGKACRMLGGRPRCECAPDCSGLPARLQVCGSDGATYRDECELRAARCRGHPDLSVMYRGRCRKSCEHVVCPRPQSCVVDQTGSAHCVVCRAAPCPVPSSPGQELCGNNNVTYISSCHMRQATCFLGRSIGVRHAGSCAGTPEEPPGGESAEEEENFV

[9] = molecular target: Dickkopf-related protein 1 (Homo sapiens) (UniProt O94907); assay: small molecules binding DKK1 protein – biochemical, small-molecule microarray, 635 nm fluorescence scan, primary screen (AID 1106); settings: higher = more signal;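 further: score merges emission near 667 nm with signal to noise over three replicate slides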
Dickkopf-related protein 1 (Homo sapiens), sequence (O94907 whole entry, looked up): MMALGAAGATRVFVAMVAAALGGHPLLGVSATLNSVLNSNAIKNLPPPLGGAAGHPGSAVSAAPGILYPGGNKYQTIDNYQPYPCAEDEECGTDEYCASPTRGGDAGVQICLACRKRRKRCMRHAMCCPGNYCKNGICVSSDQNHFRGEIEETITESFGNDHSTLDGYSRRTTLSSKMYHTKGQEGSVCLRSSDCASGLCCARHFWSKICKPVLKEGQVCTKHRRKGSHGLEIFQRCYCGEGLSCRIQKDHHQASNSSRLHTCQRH

[10] = test system: Inhibin beta A chain (activin A); assay: small molecules binding activin A – biochemical, small-molecule microarray, 635 nm fluorescence scan, primary screen (AID 1107); settings: INHBA, higher = more signal;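 further: mouse activin A protein probed at 4.33 µg/mL on printed slides; score merges bound-protein fluorescence near 667 nm with spot signal-to-noise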
[11] = test system: Human papillomavirus type 1a protein E7 (residues 44-93); assay: small molecules binding HPV E7 44-93 – biochemical, small-molecule microarray, residues 44-93, 635 nm fluorescence, primary screen (AID 1108); settings: fluorescence 635 nm, higher = more signal;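 further: E7 fragment applied at 1 µg/mL in TBST for 1 h at 4 C; score combines spot fluorescence with its signal to noise ratio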
[12] = hepatitis C replication reporter changes, two-sided – Huh7 cells, luciferase reporter, HCV replication inhibitor project, primary screen (AID 1109); settings: Huh7 HCV replicon luciferase reporter, 48 h; higher = more signal;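 further: huh7 hepatoma cells harbouring a luciferase neomycin HCV replicon reporter; luciferase luminescence as measure of HCV replicon replication; test concentration not given here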
[13] = molecular target: Left-right determination factor 2 (Homo sapiens) (UniProt O00292); assay: small molecules binding LEFTY2 protein – biochemical, small-molecule microarray, 635 nm fluorescence scan, primary screen (AID 1110); settings: higher = more signal
Left-right determination factor 2 (Homo sapiens), sequence (O00292 whole entry, looked up): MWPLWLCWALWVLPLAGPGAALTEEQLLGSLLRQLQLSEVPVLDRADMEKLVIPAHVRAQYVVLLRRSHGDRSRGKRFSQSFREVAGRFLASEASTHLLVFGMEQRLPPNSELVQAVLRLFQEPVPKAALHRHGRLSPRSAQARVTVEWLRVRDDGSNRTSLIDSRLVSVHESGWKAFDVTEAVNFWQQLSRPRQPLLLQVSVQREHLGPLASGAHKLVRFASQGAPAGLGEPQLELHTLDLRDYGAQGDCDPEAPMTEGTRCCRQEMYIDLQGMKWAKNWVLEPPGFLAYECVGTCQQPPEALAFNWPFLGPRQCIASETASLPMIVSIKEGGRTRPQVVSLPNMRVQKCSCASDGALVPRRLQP

[14] = molecular target: Calmodulin-1 (Homo sapiens) (UniProt P0DP23); assay: small molecules binding calmodulin-1 with EGTA – biochemical, small-molecule microarray, Cy5-labelled CALM1, profiling panel (AID 1111); settings: Cy5-CALM1 binding fluorescence, higher = more signal;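 further: labelled calmodulin applied in Tris saline Tween buffer holding calcium plus EGTA and DTT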
[15] = molecular target: Calmodulin-1 (Homo sapiens) (UniProt P0DP23); assay: small molecules binding Ca-loaded calmodulin-1 – biochemical, small-molecule microarray, Cy5-labelled CALM1, plus calcium, artefact control for SMM control-protein annotation, profiling panel (AID 1112); settings: Cy5-CALM1 binding fluorescence, higher = more signal;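 further: score merges spot fluorescence with signal to noise from triplicate slides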
[16] = probe aWnt5a binding to arrayed compounds – biochemical, biotinylated probe, 635/667 nm fluorescence, primary screen (AID 1113); settings: small-molecule microarray, higher = more signal;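 further: score merges 667 nm fluorescence intensity with signal-to-noise per printed feature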
[17] = probe aShh binding to arrayed compounds – biochemical, biotinylated probe, 635/667 nm fluorescence, primary screen (AID 1114); settings: small-molecule microarray, higher = more signal;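 further: probe is biotin-labelled aShh protein from a stem cell growth factor screen; measures binding of labelled protein to compounds printed on the slide; score merges feature fluorescence at 667 nm with signal-to-noise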
[18] = probe aNog binding to arrayed compounds – biochemical, biotinylated probe, 635/667 nm fluorescence, primary screen (AID 1115); settings: small-molecule microarray, higher = more signal;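 further: probe is biotinylated aNog protein used at 0.15 µg/mL for 1 h at 4 C; z-score combines 667 nm fluorescence of each spot with its signal to noise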
[19] = molecular target: Torsin-1A-interacting protein 1 (Homo sapiens) (UniProt Q5JTV8); assay: compound microarray binding of lysate hLAP1 – cell lysate, small-molecule microarray, COS7 lysate, 635/667 nm fluorescence, primary screen (AID 1116); settings: 635 nm fluorescence, higher = more signal
Torsin-1A-interacting protein 1 (Homo sapiens), sequence (Q5JTV8 whole entry, looked up): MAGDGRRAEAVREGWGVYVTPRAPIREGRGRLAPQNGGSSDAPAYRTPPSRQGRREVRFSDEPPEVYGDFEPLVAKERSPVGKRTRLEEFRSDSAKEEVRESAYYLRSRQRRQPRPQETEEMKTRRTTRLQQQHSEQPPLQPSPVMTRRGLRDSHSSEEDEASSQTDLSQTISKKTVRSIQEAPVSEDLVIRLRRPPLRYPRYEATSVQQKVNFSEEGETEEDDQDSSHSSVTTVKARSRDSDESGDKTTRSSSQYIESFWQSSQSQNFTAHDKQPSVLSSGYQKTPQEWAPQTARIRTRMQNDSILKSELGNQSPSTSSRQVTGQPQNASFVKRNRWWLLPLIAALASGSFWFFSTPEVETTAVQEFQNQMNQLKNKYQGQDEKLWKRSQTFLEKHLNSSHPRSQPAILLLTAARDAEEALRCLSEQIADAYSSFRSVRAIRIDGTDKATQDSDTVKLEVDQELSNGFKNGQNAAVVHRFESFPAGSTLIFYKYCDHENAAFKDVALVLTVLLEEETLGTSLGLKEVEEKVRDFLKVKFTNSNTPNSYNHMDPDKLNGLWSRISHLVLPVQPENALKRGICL

[20] = molecular target: Alpha-bungarotoxin (Bungarus multicinctus) (UniProt P60615); assay: compounds binding labelled alpha-BTX control protein – biochemical, small-molecule microarray, Alexa647 label, 635/667 nm fluorescence, artefact control for SMM control protein annotation, profiling panel (AID 1117); settings: alpha-BTX-A647 binding fluorescence, higher = more signal
Alpha-bungarotoxin (Bungarus multicinctus), sequence (P60615 whole entry, looked up): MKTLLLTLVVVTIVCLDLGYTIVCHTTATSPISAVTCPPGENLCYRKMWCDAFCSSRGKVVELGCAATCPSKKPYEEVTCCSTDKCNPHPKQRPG

SMILES | composite z-score [1] | composite z-score [2] | composite z-score [3] | z-score [4] | composite z-score [5] | composite z-score [6] | composite z-score [7] | composite z-score [8] | composite z-score [9] | composite z-score [10] | composite z-score [11] | z-score [12] | composite z-score [13] | composite z-score [14] | composite z-score [15] | composite z-score [16] | composite z-score [17] | composite z-score [18] | composite z-score [19] | composite z-score [20]
CO[C@H]1O[C@H](CO)[C@@H](OC(=O)Nc2ccccc2)[C@H](OC(=O)Nc2ccccc2)[C@H]1OC(=O)Nc1ccccc1 | 1.48 | -0.0074 | -0.0165 | -0.405 (inactive) | 1.48 | 1.25 | 0.0428 | 0.41 | 0.183 | 0.232 | 1.5 | -2.73 | -0.0522 | 1.34 | -0.12 | 0.0519 | -0.0709 | -0.273 | 1.75 | 1.05
O=C(NC1CC1)[C@@H]1c2ccccc2C(=O)N(CC23CC4CC(CC(C4)C2)C3)[C@H]1c1ccc(CO)cc1 | 0.728 | -0.226 | -0.0162 | -0.724 (inactive) | 1.41 | 1.32 | 1.03 | 1.43 | 1.28 | 0.372 | 1.36 | -1.22 | 1.13 | 0.609 | -0.657 | -0.096 | -0.138 | -0.541 | 0.755 | 0.428
C=C(CCCC)/C(=C/C[C@H](OC(=O)c1ccncc1)c1ccc(OCCO)cc1)c1cnc2ccccc2c1 | 1.47 | -0.107 | 0.164 | -0.0197 (inactive) | 0.898 | 0.829 | 0.776 | 1.45 | 0.768 | 1.36 | -0.38 | -2.25 | 0.437 | 0.679 | -0.159 | -0.129 | -0.0146 | -0.125 | 0.49 | 2.52
CN(C)CCCCNC(=O)[C@H]1C[C@H]2C(=O)NCC(=O)N2[C@H]1c1ccc(O)cc1 | 0.978 | -0.114 | 0.0669 | -0.127 (inactive) | -0.14 | -0.286 | -0.603 | -0.107 | 0.0896 | -0.0569 | -0.392 | 0.143 | -0.735 | -0.608 | 0.577 | -0.145 | -0.501 | -0.248 | -0.38 | 0.52
CC(C)c1nc2cc(Br)ccc2c(=O)o1 | 0.338 | 0.444 | -0.123 | 1.44 (inactive) | 0.755 | 1.02 | 0.397 | 0.523 | 0.359 | -0.585 | 1.32 | -0.559 | 0.371 | 2 | 0.93 | -0.0367 | -0.427 | 0.418 | 1.61 | 0.868

Source: PubChem BioAssay
